± gives the standard deviation.
Experiments:
Conditions in all cases: modulator concentration 10 µM
[1] = system: RAW-Dual (murine macrophage reporter line); test: NF-kB reporter (SEAP) activity fold change vs agonist alone; higher = enhanced NF-kB activity
Summary of the method: (§1)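 In 384-well plates holding 50 000 RAW-Dual murine macrophage reporter cells per well, compound at 10 μM final was pre-incubated for 1 hour at 37 °C, after which a PRR agonist was added overnight. Supernatant SEAP read with QUANTI-Blue at 620 nm absorbance reported NF-κB, and Lucia luciferase read with QUANTI-Luc luminescence reported IRF. Fold change values come from dividing each reporter signal by the mean of agonist-only control wells on the same plate, averaged over replicate plates with propagated errors.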

[2] = system: RAW-Dual (murine macrophage reporter line); test: IRF reporter (Lucia luciferase) activity fold change vs agonist alone; higher = enhanced IRF activity
Summary of the method: as §1

[3] = system: RAW-Dual (murine macrophage reporter line); test: viability score (confluency relative to resting cells, overnight) (fraction); higher = more viable, active = viable (0.7 or more)
Summary of the method: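 A compound met the cutoff when both of two confluency masks exceeded 70% of resting cells. Those masks were made with IncuCyte software from IncuCyte images of RAW-Dual macrophages treated overnight at 10 μM final. This is the basis of the viability score, which is confluency relative to resting cells.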

[4] = agonist: CpG ODN 1826 0.5 ug/mL

SMILES	NF-kB reporter [1, 4]	NF-kB reporter ([1]; agonist: LPS 0.1 ug/mL)	NF-kB reporter ([1]; agonist: MPLA […])	IRF reporter ([2]; agonist: 3'3'-cGAMP 10 ug/mL)	IRF reporter ([2]; agonist: LPS 0.1 ug/mL)	IRF reporter ([2]; agonist: MPLA […])	viability score [3]
COc1ccc(-c2cc(C(F)(F)F)n3nc(C(=O)Nc4cc(OC)c(OC)c(OC)c4)c(Cl)c3n2)cc1OC	0.885 ± 0.081	1.01 ± 0.089	0.795 ± 0.058	0.566 ± 0.14	1.27 ± 0.19	1.1 ± 0.12	1.01 (active)
COc1ccc(CN(CCN(C)C)c2ccccn2)cc1.O=C(O)/C=C\C(=O)O	0.568 ± 0.15	1 ± 0.053	1.01 ± 0.094	0.834 ± 0.073	0.773 ± 0.13	0.78 ± 0.087	0.946 (active)
CC1CCC2C(C)(C)C3CC12CCC3(C)O (centres undefined)	1.04 ± 0.081	0.883 ± 0.11	0.965 ± 0.094	0.999 ± 0.052	1.15 ± 0.16	1.25 ± 0.23	1.05 (active)
O=C(Nc1nc(CC(=O)N2CCOCC2)cs1)c1ccccc1	1.02 ± 0.073	1.02 ± 0.09	0.941 ± 0.14	0.995 ± 0.053	1.24 ± 0.087	1.29 ± 0.1	1.01 (active)
COc1cccc(N2C(=O)CN(Cc3ccccc3)C3CS(=O)(=O)CC32)c1 (centres undefined)	1.43 ± 0.078	0.719 ± 0.057	1.49 ± 0.093	0.322 ± 0.034	0.237 ± 0.05	0.216 ± 0.075	0.832 (active)
N=C1NC(=O)C(=Cc2ccc(-c3cccc(Cl)c3)o2)S1	0.688 ± 0.091	0.695 ± 0.048	1.77 ± 0.11	1.39 ± 0.11	1.17 ± 0.14	2.82 ± 0.65	0.932 (active)
CC(C)c1ccccc1NC(=O)C1COCC(=O)N1Cc1ccccc1 (centres undefined)	0.983 ± 0.063	0.996 ± 0.15	1.08 ± 0.058	0.985 ± 0.074	1.15 ± 0.26	1.29 ± 0.51	0.979 (active)
